Bioassay records: PubChem, Broad Institute
ALR inh – human ALR oxidase inhibition via reduced H2O2; P55789; purified ALR, DTT oxidation, H2O2 HRP-luminol luminescence; inhibition, % (no concentration beside the values); 290,000 compounds, 3.8% hits; AID 485317;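 active means mean replicate inhibition above about 79%, with every replicate also reaching it, limit read from the data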
Target sequence (P55789 whole entry, looked up): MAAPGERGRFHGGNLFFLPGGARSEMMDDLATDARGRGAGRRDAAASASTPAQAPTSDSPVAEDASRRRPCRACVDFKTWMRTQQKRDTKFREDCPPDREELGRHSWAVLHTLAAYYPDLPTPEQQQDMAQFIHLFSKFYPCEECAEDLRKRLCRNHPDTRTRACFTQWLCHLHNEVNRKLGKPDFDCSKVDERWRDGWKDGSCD
HIF act – HIF pathway transcriptional activation; U2OS HRE-luciferase reporter, luminescence; normalized: DMSO 0%, desferrioxamine 100%; activation, % at 7.5 µM (by protocol); 300,000 compounds, 0.32% hits; AID 1910;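 active means mean activation of at least 10% of the iron chelator positive control signal, with at least half of replicates also reaching 10%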
SUMO Mot1 rescue – SUMOylation pathway inhibition by Mot1-301 growth rescue. S. cerevisiae Mot1-301 growth rescue, ATP luminescence, 38.5C; percent above DMSO median, 100 means doubled. growth rescue, % at 18.8 µM. 320,000 compounds, 1% hits. AID 2716;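 active means every valid replicate shows activation above 250% relative to neutral control wells; inactive means the rest, any valid replicate at or below 250%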;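 further: OY570 slx delta 5 strain wells were the positive control but not used for scaling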
AI-2 QS mod – modulates the Vibrio harveyi AI-2 quorum sensing system; Vibrio harveyi JMH597 AI-2 luminescence/OD600 ratio, 9 h; stronger effect = lower value; strain lacks LuxN and CqsS sensors; 0 = neutral-control median; activity change, % at 7.5 µM; 300,000 compounds, 0.4% hits; AID 2094; in the data active means activity change below about -75%, passing the limit was not always enough;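 further: luminescence divided by OD600 gain over 9 h not by final OD600 alone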
Active calls of the source: *; ? = inconclusive; . = no result shown. Shown are actives, neighbours in structure and some others; about 4.8% of the full set was active somewhere.

SMILES	ALR inh	HIF act	SUMO Mot1 rescue	AI-2 QS mod
O=C1/C(=C/c2ccc(N3CCCC3)cc2)NC(=S)N1C1CC1	97.5*	0.9	27.7	12.1
C=CCN(C(=O)c1csnn1)C(C(=O)NC1CCCC1)c1ccccc1F (stereo unspecified)	-4.5	-0.5	29.3	5.7
CN(C)CCn1c2c(c(SCC(=O)Nc3cccc4ccccc34)nc1=O)CCC2	13.7	0.3	-6.7	18.8
c1cn2c(NC3CCCC3)c(-c3ccc(N4CCOCC4)cc3)nc2cn1	99.1*	2.7	-5.5	19.7
O=C(NCc1ccc(F)cc1)Nc1ccc(Cl)cc1	.	2.8	-17.9	?
OCCNc1nc(N2CCN(c3ccccc3)CC2)nc2ccccc12	98.0*	0.0	-1.2	9.4
COc1ccc(CNC(=O)CN2CCN(S(=O)(=O)c3ccccc3)CC2)cc1	-2.2	.	11.8	.
Cc1nc(SCc2cccc(F)c2)[nH]c(=O)c1C#N	83.7*	0.1	-15.3	.
COc1ccc(NC(=O)CSCc2ccc(C#N)cc2)c(OC)c1	98.2*	0.2	-37.6	4.0
COc1ccccc1NCCC(=O)OCC(=O)Nc1ccccc1Cl	.	.	8.0	.
O=C(C(=O)N1CCN(Cc2ccc3c(c2)OCO3)CC1)c1c[nH]c2ccccc12	0.1	-0.4	-22.5	3.6
CC1=[N+](C)N(c2ccccc2)C(=O)C1N=Cc1ccccc1Cl (stereo unspecified)	77.2*	0.3	5.7	11.4
CCOc1cc(C2C(C#N)=C(N)Oc3n[nH]c(-c4ccccc4)c32)ccc1O (stereo unspecified)	96.8*	-0.6	-9.4	7.2
O=C(CCl)N(c1ccc(Cl)cc1)c1c[nH]c2ccccc12	97.9*	1.7	50.9	22.9
CCOC(=O)N1CCC(NC(=O)c2cc(-c3ccc(F)cc3)[nH]c2C)CC1	98.2*	-0.1	-6.0	-1.2
O=C1CSC(=S)N1c1cccc(O)c1	-2.9	-37.3	-13.1	-9.6
CN1CC(=O)N(CC(=O)Nc2cccc3ccccc23)C1=O	-29.7	.	-2.8	.
Oc1ccc(-c2cn3c(n2)SCC3)cc1O	98.7*	0.5	-17.4	7.4
COC(=O)[C@]1(CC(C)C)N[C@H](c2ccc(-c3ccc(Cl)c(Cl)c3)cc2)[C@@H]2C(=O)N(C)C(=O)[C@@H]21	-0.3	0.1	-2.5	26.9
CC(C)(C)N1CC(C(=O)Nc2ccc(C#N)cc2)CC1=O (stereo unspecified)	-3.1	-1.5	94.3	9.6
C#CCOc1ccc(/C=N/NC(=O)c2cccnc2)cc1OCC	-2.5	-0.1	-14.0	5.8
C[C@@H]1CC=C[C@H]2[C@H]1C(=O)N(Cc1ccccc1)[C@H]2c1ccoc1	.	-0.4	34.0	5.4
CN(C)CCCn1c2c(c(SCC(=O)Nc3ccc4c(c3)OCCO4)nc1=O)CCC2	98.8*	0.0	-3.3	2.7
COc1cc(/C=N/NC(=O)C2=NNC(=O)C2C)ccc1O (stereo unspecified)	98.4*	0.1	-13.9	7.9
CN(CC(=O)NCc1ccco1)S(=O)(=O)c1ccc2c(c1)n(C)c(=O)c(=O)n2C	91.8*	0.0	18.1	1.7
SMILES	ALR inh	HIF act	SUMO Mot1 rescue	AI-2 QS mod
O=S(=O)(NCCCNS(=O)(=O)c1c(F)cccc1F)c1ccc2c(c1)OCCO2	0.6	.	9.3	.
Oc1ccc(Nc2nc(Cl)nc(NCc3ccco3)n2)cc1	99.4*	0.1	-14.6	2.2
CC1CCCC(NC(=O)Cn2cc(Br)ccc2=O)C1C (stereo unspecified)	.	.	-17.3	.
Cc1ccc(S(=O)(=O)N2CCN(C(=O)CSCc3ccc(C(C)C)cc3)CC2)cc1	-3.9	.	7.5	.
O=C(O)C1CCC(CNS(=O)(=O)c2ccccc2)CC1 (stereo unspecified)	-3.6	-0.8	10.1	20.6
CCOc1ccc(S(=O)(=O)Nc2nc3ccccc3nc2Nc2ccc(N3CCOCC3)cc2)cc1	93.2*	0.0	9.9	4.9
CCN(CC)CCCn1c2c(c(SCC(=O)Nc3ccc(C)c(F)c3)nc1=O)CCC2	97.1*	1.3	-20.2	8.2
COc1ccc(S(=O)(=O)NCCc2nnc3ccc(SCC(=O)Nc4nc(C)cs4)nn23)cc1	89.4*	-0.2	-4.8	6.8
O=c1cc(CN2CCN(Cc3ccccc3)CC2)c2ccc(O)c(O)c2o1	99.5*	2.1	121.3	41.9
S=c1nc(-c2ccccc2Br)[nH][nH]1	98.5*	.	-7.9	33.2
COc1ccccc1N1CCN(Cc2cc(Br)c(O)c3ncccc23)CC1	-2.6	12.5*	-19.7	-24.0
COc1ccc(S(=O)(=O)CCC(=O)NCc2ccc(C)o2)cc1	86.5*	-0.1	-15.9	40.6
O=C(NCCS(=O)(=O)NCc1ccc2c(c1)OCO2)c1ccccc1	-7.9	0.1	-1.2	13.4
CC(C)c1ccc(NC2CCCN(C(=O)CN3CCOC3=O)C2)cc1 (stereo unspecified)	71.9	0.5	-4.8	53.1
Cc1nc(N)sc1-c1csc(Nc2ccccc2)n1	17.8	-1.6	-17.4	16.0
O=C(COC(=O)c1ccc(Cl)nc1)NCCc1ccc(F)cc1	-18.3	.	15.9	.
COc1ccc(N2CCN(C(CNC(=O)C(=O)NCCCn3ccnc3)c3ccco3)CC2)cc1 (stereo unspecified)	83.4*	-0.1	82.0	6.4
